# Results: PubChem BioAssay AID651595 (National Center for Advancing Translational Sciences (NCATS), 2012)
# Screen size: about 1,100 compounds; fewer than 10 were called active. Roughly 6% stayed inconclusive and do not appear here. A selection follows. Values without a mark were called inactive. The call rests on the fitted dose curve; in most records, active means well fitted cell-killing curve with a large enough effect; inconclusive means small, poorly fitted or top-dose-only effect; inactive means flat fitted curve, though single readings scatter.
# Assay: qHTS of Nrf2 Activators: Hit Validation in Cytotox Assay;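 further: compound exposure lasted 24 hours before the ATP readout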; on activity change, negative = cytotoxicity: 0% is about no effect
# Details: Cell viability counter-screen for Nrf2 activator hits; series mostly up to 46.1 µM; activity change, negative = cytotoxicity: at the top concentration
# Text: Many diseases have some form of oxidative stress injury and ties to inflammation, causing a host of problems for the patient. The antioxidant response element (ARE) plays an important role in alleviating the harmful effects of oxidative stress. The antioxidant response element (ARE) is a transcriptional regulatory element involved in the activation of genes coding for a number of antioxidant proteins and detoxifying enzymes. These enzymes work in concert to protect tissues from oxidative insults and chemical toxicities in human hepatocytes and immune cells. The protective effects of ARE activation are primarily triggered through Nrf2 (NF-E2-related factor) binding to and activating AREs. It is known that Nrf2 controls the production of over 250 antioxidant and detoxification proteins (Hu et al., 2006), thereby protecting tissues by increasing cellular antioxidant content and suppressing inflammatory signaling pathways. The transcription factor Nrf2 is a central link between oxidative chemicals, such as phenolic antioxidants and electrophilic compounds, and the activation of ARE. Nrf2 levels are constitutively low as a consequence of its interaction with Keap1, which targets its degradation (Zipper and Mulcahy, 2002). Electrophiles react with key cysteine residues in Keap1, releasing Nrf2 and allowing its translocation to the nucleus. Once within the nucleus, Nrf2 complexes with coactivators such as p300, and binds to the AREs to induce gene transcription of cytoprotective enzymes, resulting in the prevention of toxicity. Activation of Nrf2 protects tissues by increasing cellular antioxidant content and suppressing inflammatory signaling pathways. Identifying novel and potent Nrf2 activators by using the AREc32 cell line to detect ARE activation by small molecules will lead to the identification and development of probes to study protective pathways in multiple tissues. These specific probes are essential to study the ARE pathway, and eventually to determine whether this pathway does activate genes that could protect against a host of diseases, including cardiovascular diseases, obesity, diabetes, Alzheimer's, and Parkinson's disease.
# This project's aim is to identify novel and potent Nrf2 activators by using the AREc32 cell line to detect ARE activation by small molecules, which will lead to the identification and development of probes to study the ARE pathway. Cytotoxic compounds are flagged as active, and inactivity is desired in this assay.
# NIH Chemical Genomics Center [NCGC]
# NIH Molecular Libraries Probe Centers Network [MLPCN]
# Assay Submitter (PI): Curtis Klaassen, University of Kansas Medical Center
# Cell viability after compound treatment was measured using a luciferase-coupled ATP quantitation assay (CellTiter-Glo, Promega) in AREc32_fluc cells. The change of intracellular ATP content indicates the number of metabolically competent cells after compound treatment. AREc32_fluc cells were harvested from T225 flask and resuspended in phenol red free OPTI-MEM medium with 5% FBS. Then 5 microL of 200,000 cells/ml resuspended cells was dispensed into each well of white, solid bottom, 1536-well tissue culture-treated plates using a Multidrop Combi dispenser. After overnight culture at 37 degrees C with 5% CO2, a total of 23 nL of compounds at 7 selected concentrations from the cherry pick or positive control (40 uM stock of CDDO-IM and 2 mM of tBHQ) in DMSO was transferred to each well of the assay plate using a pintool (Kalypsys, San Diego, CA), and the plates were further incubated at 37 degrees C with 5% CO2 for 24 hours. After that, 4 microL of CellTilter-GloTM luminescent substrate mix (Promega) was added to each well. The plate was incubated at room temperature for 30 minutes. The plates were measured on a ViewLux plate reader (PerkinElmer) with clear filter.
# Potency means the concentration at half of the fitted maximal effect.
Compound,"activity change, negative = cytotoxicity [%]",Potency
COC(=O)c1ccc2nc(-c3cccc(Br)c3)c(Cc3ccccc3OC)n2c1,-1.22,–
c1ccc2c(c1)nnn2-c1ncnc2sccc12,3.73,–
O=c1[nH]ncc(N/N=C\c2cccs2)c1Cl,2.39,–
N#C/C(=C\c1ccc([N+](=O)[O-])o1)c1nc2ccccc2[nH]1,–,20.6 µM (active)
Clc1nc2sccn2c1/C=N/n1cnc2ccccc21,6.23,–
COC(=O)c1sccc1NC(=O)c1cccc(OC)c1,-4.2,–
O=[N+]([O-])c1ccc(NN=Cc2ccco2)nc1,10.9,–
COc1ccc(OC)c(C=C2CCc3ccccc3C2=O)c1,1.45,–
c1ccc(-c2cnc(-c3ccccc3)nn2)cc1,-0.44,–
Cc1nn2c(-c3ccco3)nnc2c2ccccc12,6.15,–
C#CCSc1nc(-c2ccccc2)cc(C(F)(F)F)c1C#N,5.58,–
OCC1OC(n2cnc3c(NCc4ccccc4O)ncnc32)C(O)C1O (centres undefined),–,5.17 µM (active)
O=[N+]([O-])c1ccc(SCc2ccco2)cc1N1CCOCC1,-8.19,–
N#Cc1cccn1-c1nccc(-c2cccs2)n1,6.19,–
Nc1nonc1N/N=C/c1c(O)ccc2ccccc12,8.84,–
O=C(NCC1CCCO1)c1ccc([N+](=O)[O-])o1 (centres undefined),-12.8,–
CN1CCCC1CCNc1ccc2c(=O)c3ccccc3oc2c1 (centres undefined),0.572,–
Cc1nn2c(-c3ccccc3)nnc2c2ccccc12,2.1,–
O=[N+]([O-])c1ccc(Cl)cc1N/N=C/c1ccncc1,6.03,–
COc1ccc(Cl)cc1NC(=O)C1COc2ccccc2O1 (centres undefined),4.89,–
O=C(Cn1cnc2scc(-c3cccc([N+](=O)[O-])c3)c2c1=O)NCc1ccco1,-1.79,–
O=c1[nH]c(/C(Cl)=C/c2cc(Cl)ccc2O)nc2cc(Cl)ccc12,-1.06,–

Compound,"activity change, negative = cytotoxicity [%]",Potency
O=Cc1c(NCc2ccco2)nc2ccccn2c1=O,7.6,–
O=C(Nc1nc(=O)c2ccccc2s1)c1ccccc1,-18.4,–
Cc1cc(C)c(C#N)c(SCC(=O)c2cccs2)n1,3.09,–
O=C(Nc1ccccc1[N+](=O)[O-])C1COc2ccccc2O1 (centres undefined),1.87,–
COC(=O)c1c(NC(=O)c2ccco2)sc(C)c1C,8.04,–
NC(=O)c1oc2ccccc2c1NC(=O)c1ccccc1,1.78,–
Fc1ccccc1-c1nc(-c2ccc(Cl)cc2)no1,-0.963,–
COc1c(C(=O)Nc2nnc(C3CC3)s2)csc1Cl,6.48,–
N#C/C(=C\c1ccccc1)c1ccccn1,-2.49,–
COc1cc(/C=N/Nc2nc3ccccc3s2)ccc1OC(=O)c1ccccc1F,2.19,–
Cc1ccc(O)c(NC(=O)c2cccc(NC(=O)c3ccco3)c2)c1,2.1,–
N#C/C(=C1/C(=O)Nc2ccc(Br)cc21)c1ccccn1,1.23,–
CCOC(=O)N/N=C\C=C\c1ccco1,2.28,–
O=C(Nc1cc(-c2nc3ncccc3o2)ccc1Cl)c1ccco1,11,–
O=C(Nc1ccccn1)c1ccc(Cl)c([N+](=O)[O-])c1,0.552,–
O=C1/C(=C/c2ccccc2O)SC(=S)N1Cc1cccnc1,4.53,–
COc1cccc(-c2nc3n(n2)CCc2ccccc2-3)c1,-3.83,–
O=c1nc2c(-c3ccccc3F)n[nH]n2c2ccccc12,-3.43,–
O=C(CSc1ccc(-c2ccco2)nn1)N1CCCC1,3.86,–
c1ccc2c(-c3nc4ncccc4o3)cccc2c1,-2,–
O=C(Cn1ncc(Cl)c(Cl)c1=O)NC1CCS(=O)(=O)C1 (centres undefined),8.46,–
C/C(=N\NC(=O)COc1ccccc1[N+](=O)[O-])c1cccs1,3.87,–
